This is a sample that favours compounds with a hit; in the whole collection about 6.5% have one here.
HCMV inh: qHTS Assay for inhibitors of the human cytomegalovirus (HCMV); 4.5% of 410,000 active; HFF cells, HCMV-luciferase reporter, 72 h; hits give low values; activity change, negative = inhibition, % at 57.5 µM; in the data active = activity change below about -60%; inconclusive = no clear call, values can overlap the other calls; inactive = above about -39%
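Two compound doses tested in HFFs infected with HCMV-luciferase, MOI 1 PFU/cell, 72 h at 37C. Lysate luminescence read with OneGlo; data normalized against buffer-only and 10uM Salinomycin inhibitor controls.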
Vaccinia Venus: qHTS for Stage-Specific Inhibitors of Vaccinia Orthopoxvirus: Venus Reporter Primary qHTS | Vaccinia virus Venus reporter expression, fluorescence | Potency, µM (top dose mostly 36.5 µM), for inactives: at the top dose activity change, negative = inhibition, most hits filed as inhibitors | 0.46% of 330,000 active | AID 720580, 2013; calls by dose curve; tested in A549 cells; note: potency is the fitted concentration of half-maximal effect; nearly all actives have a fitted effect of over 30% in size
Vaccinia mCherry: qHTS for Stage-Specific Inhibitors of Vaccinia Orthopoxvirus: mCherry Reporter Primary qHTS | Potency, µM (highest dose often 36.5 µM), without a hit: at the highest dose activity change, negative = inhibition, most hits filed as inhibitors | 0.63% of 310,000 active | Vaccinia virus mCherry reporter infection, fluorescence | AID 720579, 2013; calls by dose curve; tested in A549 cells; note: potency is the fitted concentration of half-maximal effect; nearly all actives have a fitted effect of over 35% in size
FMDV antiviral: High Throughput Screening for Foot and Mouth Disease Virus Antivirals; FMDV antiviral cell-based qHTS; Potency, µM (series often up to 57.9 µM), for the others: at the top dose activity change, negative = inhibition, actives largely listed as inhibitors; 1.2% of 410,000 active; AID 1159524, 2015; calls by dose curve; tested in HEK293T cells; note: read-out not given here; potency is the fitted concentration of half-maximal effect; nearly all actives have a fitted effect of over 45% in size
Lassa entry inh: qHTS for Inhibitors of binding or entry into cells for Lassa Virus. Potency, µM (top dose mostly 37.9 µM), for inactives: at the highest dose activity change, negative = inhibition, actives largely listed as inhibitors. Lassa virus pseudotype entry inhibition, cell reporter. 1.2% of 300,000 active; calls by dose curve; tested in HEK293 cells; note: potency is the fitted concentration of half-maximal effect; nearly all actives have a fitted effect of over 50% in size
Marburg entry inh: qHTS for inhibitors of binding or entry into cells for Marburg Virus; Marburg virus pseudotyped entry inhibition, cell reporter; Potency, µM (series often up to 37.8 µM), for inactives: at the top dose activity change, negative = inhibition, hits mostly inhibitors; 1.8% of 300,000 active; AID 540276, 2011; calls by dose curve; tested in HEK293 cells; note: potency is the fitted concentration of half-maximal effect
Starred values were filed as active, the others as inactive; [ ] = remark or other dose. % is set by controls: 0 for no effect and ±100 for the full control effect.

Results for CS(=O)(=O)Nc1ccc(-c2cnc3cccnn23)cc1 ?
HCMV inh: -63.9*; Vaccinia Venus: -7.8%; Vaccinia mCherry: -1.5%; FMDV antiviral: 1.0%

How did O=c1n(Cc2ccc([N+](=O)[O-])cc2)c2ccccc2c2nc(-c3ccccc3)nn12 do in these assays?
HCMV inh: 68.0; Vaccinia Venus: -17.7%; Vaccinia mCherry: -24.1%; FMDV antiviral: 1.7%; Lassa entry inh: 21.7%[46.1 µM]

Results for N#CC1=C(N)N2C(=C(C#N)C1c1cccc(Br)c1)Nc1ccccc12 (configuration not stated) ?
HCMV inh: -97.4*; Vaccinia Venus: -2.9%; Vaccinia mCherry: inactive; FMDV antiviral: 7.94µM*; Lassa entry inh: inconclusive; Marburg entry inh: 0.0%[46.1 µM]

Results for Cc1ccc(S(=O)(=O)N(CCCN2CCCC2=O)Cc2cc3c(C)ccc(C)c3[nH]c2=O)cc1 ?
HCMV inh: -63.7*; FMDV antiviral: -21.7%; Lassa entry inh: -14.5%; Marburg entry inh: inconclusive

How did CCOc1ccc(-n2c(CC)nc3ccccc3c2=O)cc1 do in these assays?
HCMV inh: -87.3*; Vaccinia Venus: -16.0%; Vaccinia mCherry: inactive; FMDV antiviral: -22.4%; Lassa entry inh: -2.4%; Marburg entry inh: -1.5%

How did CC(C)Cn1c(N)c(C(=O)NCC2CCCO2)c2nc3ccccc3nc21 (configuration not stated) do in these assays?
HCMV inh: -20.0; Vaccinia Venus: 10µM*; Vaccinia mCherry: 10µM*; FMDV antiviral: inconclusive; Lassa entry inh: -26.5%; Marburg entry inh: inconclusive

How did O=C(NCC1CCCO1)c1cc2ccccc2nc1Cl (configuration not stated) do in these assays?
HCMV inh: -69.5*; FMDV antiviral: 14.7%

Results for COc1ccc(C2Nc3ccccc3C(=O)N2Cc2ccccc2)cc1COc1ccc([N+](=O)[O-])c(C)c1 (configuration not stated) ?
Vaccinia Venus: 3.7%; Vaccinia mCherry: 39.8%

What do the screens show for `Cc1nc(SCC(=O)Nc2ccccc2Cl)cc(-c2ccccc2)n1`?
HCMV inh: inconclusive; Vaccinia Venus: -5.4%; Vaccinia mCherry: -6.2%; FMDV antiviral: -17.3%; Lassa entry inh: -5.6%[46.1 µM]; Marburg entry inh: inconclusive

How did CS(=O)(=O)c1ccc(N)c(SSc2cc(S(C)(=O)=O)ccc2N)c1 do in these assays?
HCMV inh: -82.4*; Vaccinia Venus: -6.5%; Vaccinia mCherry: inactive; FMDV antiviral: 4.3%

What do the screens show for `Cc1nc(-c2cccc(NC(=O)COc3ccc(Cl)cc3)c2)cs1`?
HCMV inh: -64.3*; Vaccinia Venus: -21.4%; Vaccinia mCherry: -6.6%; FMDV antiviral: inconclusive; Lassa entry inh: inconclusive; Marburg entry inh: 12.6µM*

Results for CCNC(=O)c1cccc(NC(=O)c2cc(C3CC3)nc3c2cnn3C(C)C)c1 ?
HCMV inh: -13.7; Vaccinia Venus: -3.0%; Vaccinia mCherry: -13.6%; FMDV antiviral: -8.6%; Lassa entry inh: inconclusive; Marburg entry inh: inconclusive

How did Cc1ccc(NC(=O)/C=C\C(=O)N(c2ccc(C(C)C)cc2)C(C(=O)NCc2ccco2)c2ccc(F)cc2)cc1 (configuration not stated) do in these assays?
HCMV inh: -81.8*; Vaccinia Venus: inconclusive; Vaccinia mCherry: inconclusive; FMDV antiviral: -28.2%; Lassa entry inh: -28.8%[46.1 µM]

How did O=C(Nc1ccc(F)c(F)c1)c1ccco1 do in these assays?
HCMV inh: -78.1*; FMDV antiviral: 20.8%

How did Cc1ccc(S(=O)(=O)N2CCN(C(C(=O)Nc3ccc(F)cc3)c3ccccc3)CC2)cc1 (configuration not stated) do in these assays?
HCMV inh: -33.6; Vaccinia Venus: -15.1%; Vaccinia mCherry: -10.7%; FMDV antiviral: 0.0%; Lassa entry inh: 6.31µM*; Marburg entry inh: inconclusive

What do the screens show for `CC(=O)Nc1ccc(S(=O)(=O)Nc2ccc3nc(C)sc3c2)cc1`?
HCMV inh: -75.5*; Vaccinia Venus: 7.6%; Vaccinia mCherry: -17.2%; FMDV antiviral: -11.3%; Lassa entry inh: inconclusive; Marburg entry inh: inconclusive

How did CCc1ccccc1-n1c(N)c(C(=O)OC)c2nc3ccccc3nc21 do in these assays?
HCMV inh: 8.2; Vaccinia Venus: 1.6%; Vaccinia mCherry: 4.1%; FMDV antiviral: -12.3%; Lassa entry inh: -15.8%[46.1 µM]; Marburg entry inh: inconclusive

Results for Cc1cc(C)n(-c2cc(N3CCN(C(=O)c4cccc(Br)c4)CC3)ccc2[N+](=O)[O-])n1 ?
HCMV inh: -27.3; Vaccinia Venus: inconclusive; Vaccinia mCherry: -16.2%; FMDV antiviral: 14.1µM*; Lassa entry inh: -17.0%; Marburg entry inh: inconclusive

Results for O=C(O)C1CCCCN1c1ccccc1[N+](=O)[O-] (configuration not stated) ?
HCMV inh: 15.2; Vaccinia Venus: 3.2%; Vaccinia mCherry: 0.9%; FMDV antiviral: -7.2%

Results for CCOC(=O)C(NCc1ccc2c(c1)OCO2)(NC(=O)c1ccccc1)C(F)(F)F (configuration not stated) ?
HCMV inh: -61.2*; Vaccinia Venus: -11.7%; Vaccinia mCherry: -14.3%; FMDV antiviral: -20.5%; Lassa entry inh: -12.3%; Marburg entry inh: 6.0%[46.1 µM]

How did O=C(NCC1(N2CCOCC2)CCCCC1)c1cnn(-c2nccc(-c3cccs3)n2)c1C1CC1 do in these assays?
Vaccinia Venus: inconclusive; Vaccinia mCherry: inconclusive; FMDV antiviral: -16.0%

What do the screens show for `COc1ccc(Cn2c(SCc3ccc(C(=O)NCc4cccs4)cc3)nc3ccncc32)cc1`?
HCMV inh: inconclusive; Vaccinia Venus: -20.4%; Vaccinia mCherry: -28.6%; FMDV antiviral: -25.0%; Marburg entry inh: inconclusive

Results for Cc1cc2nc(-c3cccc(NC(=O)C(C)C)c3C)oc2cc1C ?
HCMV inh: 47.7; Vaccinia Venus: -5.1%; Vaccinia mCherry: -12.5%; FMDV antiviral: -7.6%; Lassa entry inh: -8.6%[46.1 µM]

How did Cc1cc(C(=O)Nn2c(-c3ccc(Br)cc3)nc3ccccc3c2=O)ccc1[N+](=O)[O-] do in these assays?
HCMV inh: -75.3*; Vaccinia Venus: -21.5%; Vaccinia mCherry: inactive; FMDV antiviral: inconclusive; Lassa entry inh: -9.2%[46.1 µM]; Marburg entry inh: inconclusive

What do the screens show for `CCOC(=O)C1=C2C=C(OCC)C=CC2OC1c1ccccc1` (configuration not stated)?
Marburg entry inh: -25.2%[46.1 µM]

How did COC(=O)C1=C(C)N(Cc2ccccc2)C(=NCC(C)C)NC1c1cccc(F)c1 (configuration not stated) do in these assays?
Lassa entry inh: inconclusive; Marburg entry inh: 19.6%[14.2 µM]

How did COc1ccc(-n2c(/C=C/c3cccc4ccccc34)nc3ccccc3c2=O)cc1Cl do in these assays?
HCMV inh: -28.4; Vaccinia Venus: -26.4%; Vaccinia mCherry: -24.4%; FMDV antiviral: inconclusive; Lassa entry inh: 1.8%[46.1 µM]

How did COc1ccc(C(=O)Oc2c(Sc3ccc(Cl)cc3)c(C)nn2C(C)(C)C)cc1OC do in these assays?
HCMV inh: -28.4; Vaccinia Venus: -15.9%; Vaccinia mCherry: -19.9%; FMDV antiviral: inconclusive; Lassa entry inh: -27.8%[46.1 µM]; Marburg entry inh: 1.4%[46.1 µM]

What do the screens show for `O=C(Nc1ccc(Nc2ccccc2)cc1)c1c(Cl)cccc1Cl`?
HCMV inh: -74.5*; Vaccinia Venus: -10.1%; Vaccinia mCherry: inconclusive; FMDV antiviral: 16.1%; Lassa entry inh: -17.9%[46.1 µM]; Marburg entry inh: inconclusive

How did CN(C)CCN(Cc1ccco1)C(=O)c1cc2c(s1)-c1ccccc1OC2 do in these assays?
HCMV inh: inconclusive; Vaccinia Venus: -9.2%[7.34 µM]; Vaccinia mCherry: -14.5%[7.34 µM]; FMDV antiviral: 6.5%; Marburg entry inh: inconclusive
